Source: PubChem BioAssay (NMMLSC)
Compounds with a hit are over-represented: about 2.5% of the library has one in this group of screens.
GRK2 inh = human GRK2 inhibition via aptamer displacement; P25098; bead flow cytometry, FAM-aptamer displacement from GRK2; 0.59% of 330,000 active; inhibition of aptamer binding, % at 10 µM;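 active means inhibition of aptamer binding above 40%, roughly 3 SD of noise, on plates passing a quality check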;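 further: median bead fluorescence of bound FAM aptamer so fluorescent compounds give negative values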
MEKK2 WT-MEK5 = raises or lowers MEK5 binding to wildtype human MEKK2 PB1 domain; binding response (% of control), % at 10 µM; AID 1531; 1.1% of 290,000 active; bead flow cytometry, Alexa488-MEK5 binding to MEKK2 WT; actives lie on both sides; Q9Y2U5; in the data active means binding response below about 67% or above about 130%
MEKK2mut PB1 HTS = signal of MEK5 binding to mutant human MEKK2 PB1 domain | 0.35% of 290,000 active | percent response, % at 10 µM | bead flow cytometry, Alexa488-MEK5 binding to MEKK2 mutant | AID 1530; in the data active means percent response above about 24%, passing the limit was not always enough
MEKK3 PB1 HTS = raises or lowers MEK5 binding to the human MEKK3 PB1 domain. bead-based flow cytometry, Alexa488-MEK5 binding to MEKK3; actives lie on both sides; 0 = blocked by unlabeled MEK5, 100 = vehicle. binding response (% of control), % at 10 µM. 1.4% of 290,000 active. AID 1529;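 active means binding response more than 3 SD above or below the average of its plate-row segment, actives on both sides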;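 further: Alexa488 bead fluorescence after subtracting the streptavidin-only scavenger bead signal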
Target sequence (Q99759 whole entry, looked up, the tested form may be a part): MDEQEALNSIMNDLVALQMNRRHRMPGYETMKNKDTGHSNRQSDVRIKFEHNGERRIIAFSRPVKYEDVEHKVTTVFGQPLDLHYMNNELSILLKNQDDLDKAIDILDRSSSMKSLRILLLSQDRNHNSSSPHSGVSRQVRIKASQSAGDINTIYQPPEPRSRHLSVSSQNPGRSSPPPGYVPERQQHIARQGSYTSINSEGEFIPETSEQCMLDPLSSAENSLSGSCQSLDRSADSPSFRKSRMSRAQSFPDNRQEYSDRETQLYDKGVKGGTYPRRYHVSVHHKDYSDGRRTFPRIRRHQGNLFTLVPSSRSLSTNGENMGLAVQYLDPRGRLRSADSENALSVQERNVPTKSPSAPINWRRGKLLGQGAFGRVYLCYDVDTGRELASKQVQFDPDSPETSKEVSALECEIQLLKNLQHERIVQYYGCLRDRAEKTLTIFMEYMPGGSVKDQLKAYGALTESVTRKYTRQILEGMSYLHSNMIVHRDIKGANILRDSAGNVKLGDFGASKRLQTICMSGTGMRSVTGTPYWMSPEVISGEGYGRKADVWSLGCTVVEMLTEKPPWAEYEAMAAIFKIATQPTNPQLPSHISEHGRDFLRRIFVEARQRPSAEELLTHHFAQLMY
MEKK2wt confirm = raises or lowers MEK5 binding to wildtype human MEKK2, retest. binding response (% of control), % at 10 µM. bead flow cytometry, Alexa488-MEK5 binding to MEKK2 WT; actives lie on both sides. 2.4% of 5,900 active. shares compounds with MEKK3 PB1 HTS; in the data active means binding response below about 16% or above about 210%; inactive means in between
MEKK2mut-MEK5 = signal of MEK5 binding to mutant human MEKK2, retest. 2% of 5,900 active. shares compounds with MEKK3 PB1 HTS. bead flow cytometry, Alexa488-MEK5 binding to MEKK2 mutant. percent response, % at 10 µM; in the data active means percent response mostly above about 71%, no sharp cut-off; inactive means mostly below about 38%;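 further: higher means compound restores mutant binding toward wildtype level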
MEKK3-MEK5 inh = MEKK3-MEK5 PB1 inhibition, single concentration confirmation; shares compounds with MEKK3 PB1 HTS; bead flow cytometry, Alexa488-MEK5 binding to MEKK3; active compounds read low; binding response (% of control), % at 10 µM; 1.8% of 5,900 active; AID 1894;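 active means binding response below 72% of control, or above a set upper limit, though filed actives all read lower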;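 further: 100% = DMSO only wells and 0% = binding blocked by excess unlabeled MEK5; lower values mean stronger disruption of MEK5 binding to MEKK3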
Numbers without * were called inactive; / = no result given; ! = not confirmed by another sample; [ ] = dose if it differs, or a comment.

SMILES | GRK2 inh | MEKK2 WT-MEK5 | MEKK2mut PB1 HTS | MEKK3 PB1 HTS | MEKK2wt confirm | MEKK2mut-MEK5 | MEKK3-MEK5 inh
CCc1ccc(Nc2n[n+](-c3ccccc3)c(-c3ccc(OC)c(Br)c3)s2)cc1 | 0 | 207* | 41* | 109 | 206 | 73* | 113
COc1ccc(OC)c(NC(=O)CSc2nnnn2-c2ccc3c(c2)OCO3)c1 | 1 | 116 | 12 | 128* | 98 | -2 | 96
CC1CN(C(=O)C(C)OC(=O)c2ccc3ncsc3c2)CC(C)O1 (stereo not drawn) | 0 | / | / | / | / | / | /
COc1ccc(-c2nn(-c3ccccc3)cc2/C=C(/C#N)C(N)=O)cc1[N+](=O)[O-] | 1 | 107 | 15 | 97 | / | / | /
C=CCn1cccc(C(=O)Nc2ccc(OC)c(Cl)c2)c1=O | 0 | 104 | 3 | 104 | / | / | /
CC(=O)c1ccc(N2CCN(CC(=O)Nc3ccc4c(c3)OCCO4)CC2)cc1 | 0 | 94 | -4 | 94 | / | / | /
Cc1[nH][nH]c(=O)c1C(c1ccc(-c2cccc(Cl)c2)o1)c1c(C)[nH][nH]c1=O | 2 | 90 | -2 | 92 | / | / | /
O=C(O)/C=C/c1coc2ccc(F)cc2c1=O | 0 | 99 | 0 | 72*[inhibitor] | 106 | 12 | 106
CCOC(=O)Cc1csc(NC(=S)NC(=O)c2cccc([N+](=O)[O-])c2)n1 | 0 | 108 | 1 | 139* | 106 | 4 | 103
CCCN(Cc1nnc(-c2cccs2)o1)C(=O)c1cccc(S(=O)(=O)N2CCOCC2)c1 | 0 | / | / | / | / | / | /
COc1cc(O)c(C(CCN2CCCC2)c2cc(OC)c(OC)c(OC)c2)c(OC)c1 (stereo not drawn) | 0 | 145* | 5 | 114 | 118 | 13 | 103
CN1CCC(=C2c3ccccc3CCc3sccc32)CC1 | 0 | 155*! | 15 | 116 | 126 | 16 | 95
c1ccc(CN2CCN(CCCNc3ccc4nnc(-c5ccccc5)n4n3)CC2)cc1 | 0 | 132 | 24* | 114 | 161 | 38 | 111
COc1ccc(C2/C=C\CN(S(=O)(=O)c3ccc(C)cc3)CC(=O)N2Cc2ccc(F)cc2)cc1 (stereo not drawn) | / | 158* | 2 | 129* | 102 | 1 | 100
COC(=O)C1CCN(C(=O)CN2C(=O)NC(CCc3ccccc3)C2=O)CC1 (stereo not drawn) | 4 | 124 | 9 | 122* | 99 | -1 | 103
O=C(COC(=O)CNC(=O)c1ccc([N+](=O)[O-])o1)Nc1ncc(C(F)(F)F)cc1Cl | 0 | / | / | / | / | / | /
COc1ccc(C2CC(=O)OC3=C2C(=O)CC(C)(C)C3)c(OC)c1 (stereo not drawn) | 9 | 80 | -2 | 69*[inhibitor] | 93 | 1 | 96
CC(C)N(CCNCC(O)COc1ccc(C(C)(C)c2ccccc2)cc1)C(C)C (stereo not drawn) | 0 | 172* | 29 | 109 | 146 | 33 | 105
C[C@]12CCC3C(CC[C@H]4CCCC[C@]34C)C1CC[C@@]2(O)CNCCO (stereo partly drawn) | 0 | 139* | 27* | 105 | 130 | 20 | 107
CN(CCO)c1cc(N2CCC3(CC2)OCCO3)c2nonc2c1[N+](=O)[O-] | 3 | 105 | -1 | 74*[inhibitor] | 98 | -2 | 100
CNC(=S)N1CCN(C(=O)C2CCCO2)CC1 (stereo not drawn) | 5 | 94 | -2 | 67*[inhibitor] | 102 | 0 | 103
CCOc1ccc2nc(N(CCCN(C)C)C(=O)c3ccc(S(=O)(=O)N4CCc5ccccc5C4)cc3)sc2c1 | 0 | 168* | 20 | 103 | 176 | 39 | 102
NS(=O)(=O)c1cccc(NC(=O)c2cccc(S(=O)(=O)N3CCCCCC3)c2)c1 | 0 | / | / | / | / | / | /
COc1cc(Br)c(-c2sc(Nc3ccccc3)n[n+]2-c2ccc(F)cc2)cc1OC | 5 | 133 | 34* | 104 | 149 | 32 | 103
C[C@]12C=CC(=O)C=C1CC[C@@H]1C2C(O)C[C@@]2(C)C1CC[C@]2(O)C(=O)COC(=O)CCC(=O)NC(CC(=O)O)C(=O)O (stereo partly drawn) | 2 | 107 | 8 | 106 | / | / | /
SMILES | GRK2 inh | MEKK2 WT-MEK5 | MEKK2mut PB1 HTS | MEKK3 PB1 HTS | MEKK2wt confirm | MEKK2mut-MEK5 | MEKK3-MEK5 inh
CCSc1nnc(-c2sc3nnc(-c4ccccc4)c(-c4ccccc4)c3c2N)o1 | 37 | 70*[inhibitor] | -14 | 96 | 76 | -18 | 96
Cn1c(=O)[nH]c(=O)c2c1nc(Sc1ccccc1)n2CCc1ccccc1 | 0 | 99 | 5 | 100 | / | / | /
Cc1ccc(S(=O)(=O)N(C)C)cc1NC(=O)COC(=O)CCC1CCCCC1 | 1 | / | / | / | / | / | /
O=C(CSc1n[nH]c(=O)[nH]c1=O)N1CCCCCC1 | 4 | 98 | -3 | 96 | / | / | /
COCCNC(=O)c1n[nH]c2ccccc12 | 0 | 85 | -3 | 70*[inhibitor] | 105 | -2 | 104
CC(C)(C)N(Cc1ccccc1)C(=O)COC(=O)c1ccc(S(=O)(=O)N2CCOCC2)cc1 | 8 | / | / | / | / | / | /
CC(C)Oc1cccc(C(=O)NC(=S)NCc2cccnc2)c1 | 0 | 98 | 1 | 96 | / | / | /
COc1cc(/C=C2/SC(=S)N(Cc3ccccc3)C2=O)ccc1OCC(=O)O | 6 | 81 | -1 | 99 | / | / | /
COc1ccc(C(CCNCc2ccccc2)c2ccc(F)cc2)cc1 (stereo not drawn) | 0 | 103 | 5 | 94 | / | / | /
CN(C)CCCn1c(SCC(=O)N2c3ccccc3Sc3ccccc32)nc2ccccc2c1=O | 0 | 166* | 45 | 103 | 157 | 25 | 102
Clc1ccc2c(c1)CCc1cccnc1C2=C1CCNCC1 | 0 | 144*! | 3 | 103 | 127 | 15 | 110
N#Cc1cccn1-c1nccc(-c2cccs2)n1 | 3 | 131 | 7 | 149* | 93 | -6 | 91
Cc1c(Cl)cccc1NC(=O)CSc1ncnc2c1cnn2CCO | 0 | 97 | -3 | 101 | / | / | /
O=C(NNC(=S)Nc1cccc(C(F)(F)F)c1)c1ccccc1Cl | 0 | 91 | 1 | 66*[inhibitor] | 103 | 4 | 100
CN(C)CCCNc1ncnc2oc(-c3ccccc3)c(-c3ccccc3)c12 | 0 | 134* | 19 | 107 | 115 | 14 | 100
NCCCC[C@@H]1NC(=O)c2cc([N+](=O)[O-])cc(F)c2NCCCC[C@@H](C(N)=O)NC(=O)CNC1=O | / | 135* | 12 | 113 | 104 | 2 | 103
Cc1cc(C(=O)Nc2ccc(N3CCCC3)c(Cl)c2)ccc1[N+](=O)[O-] | 2 | 130 | 2 | 135* | 110 | -2 | 103
Cc1cccc2nc(CSc3nc4ccc([N+](=O)[O-])cc4[nH]3)cn12 | 2 | 110 | 0 | 151* | 103 | 8 | 103
C#CCOCCOCCOCCNc1nc(N2CCN(C(=O)CCCCCCCCCCNC(=O)[C@@H](CCC(=O)O)n3cc(CCCCCN)nn3)CC2)nc(N2CCN(C(=O)CCCCCCCCCCNC(=O)[C@H](CO)n3cc(CCCSC)nn3)CC2)n1 | 2 | / | / | / | / | / | /
NS(=O)(=O)c1ccc(CCNCc2cc(Br)ccc2OCc2ccccc2)cc1 | 0 | 145* | 8 | 112 | 120 | 5 | 103
COc1cc(OC)cc(C(=O)NCC2CCCN(Cc3cccc(C(C)=O)c3)C2)c1 (stereo not drawn) | 0 | 102 | 4 | 98 | / | / | /
